Results published in the supplement of paper PMC4466140.

B1: unnamed (peptide)
chain: LYEAMPPTLPHRDWK

What follows are binders tested against AgAbp1 (assay: SPOT peptide array binding signal intensity (averaged, normalized) (arbitrary units (background-subtracted, floor 0; scale differs between SH3 domains)); higher = stronger binding of the SH3 domain to the peptide).
How it was run: (§1)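 E. coli BL21(DE3) was used to express GST-fused SH3 domains from four yeast species, which were then purified on glutathione Sepharose. These were incubated at 10 μg/ml in TBS-based blocking buffer overnight at 4°C on cellulose membranes carrying synthetic 15-mer peptides, in which cysteines were replaced by serines. Binding signal is the replicate average of normalized, background-subtracted spot intensity, in arbitrary units that differ between domains.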

**Q.** How did the “SPOT peptide array binding signal intensity” value turn out when B1 was run?
**A.** Its value is 1.

Each binder was assayed against AgBbc1 in the same assay as above.
How it was run: as §1

**Q.** For B1, which “SPOT peptide array binding signal intensity” value is on record?
**A.** The value was 2.5.

Each binder was assayed against AgBem1-D1 in the same assay as above.
How it was run: as §1

**Q.** Which “SPOT peptide array binding signal intensity” value does the source give for B1 here?
**A.** Its value is 13.5.

The binders below were run against AgBzz1-D1 in the same assay as above.
How it was run: as §1

**Q.** Which “SPOT peptide array binding signal intensity” value does the source give for B1 here?
**A.** Its value is no more than 0.

The binders below were run against AgBzz1-D2 in the same assay as above.
How it was run: as §1

**Q.** For B1, which “SPOT peptide array binding signal intensity” value is on record?
**A.** Its value is no more than 0.

What follows are binders tested against AgCyk3 in the same assay as above.
How it was run: as §1

**Q.** Which “SPOT peptide array binding signal intensity” value does the source give for B1 here?
**A.** Its value is 2.

These binders were tested against AgFus1 in the same assay as above.
How it was run: as §1

**Q.** For B1, which “SPOT peptide array binding signal intensity” value is on record?
**A.** The value was 33.

These binders were tested against AgHof1 in the same assay as above.
How it was run: as §1

**Q.** B1 was tested. Which “SPOT peptide array binding signal intensity” value did it give?
**A.** Its value is 0.5.

Each binder was assayed against AgHse1 in the same assay as above.
How it was run: as §1

**Q.** B1 was tested. Which “SPOT peptide array binding signal intensity” value did it give?
**A.** The value was 50.

The binders below were run against AgLsb1 in the same assay as above.
How it was run: as §1

**Q.** Which “SPOT peptide array binding signal intensity” value does the source give for B1 here?
**A.** Its value is 30.5.

Each binder was assayed against AgLsb4 in the same assay as above.
How it was run: as §1

**Q.** How did the “SPOT peptide array binding signal intensity” value turn out when B1 was run?
**A.** Its value is 518.

What follows are binders tested against AgMyo5 in the same assay as above.
How it was run: as §1

**Q.** Which “SPOT peptide array binding signal intensity” value does the source give for B1 here?
**A.** Its value is 0.5.

What follows are binders tested against AgNbp2 in the same assay as above.
How it was run: as §1

**Q.** For B1, which “SPOT peptide array binding signal intensity” value is on record?
**A.** Its value is 154.

The binders below were run against AgRvs167 in the same assay as above.
How it was run: as §1

**Q.** For B1, which “SPOT peptide array binding signal intensity” value is on record?
**A.** Its value is 30.2.

These binders were tested against AgSho1 in the same assay as above.
How it was run: as §1

**Q.** How did the “SPOT peptide array binding signal intensity” value turn out when B1 was run?
**A.** Its value is 26.5.

These binders were tested against AgSla1-D1-D2 in the same assay as above.
How it was run: as §1

**Q.** For B1, which “SPOT peptide array binding signal intensity” value is on record?
**A.** The value was no more than 0.

Each binder was assayed against AgSla1-D3 in the same assay as above.
How it was run: as §1

**Q.** How did the “SPOT peptide array binding signal intensity” value turn out when B1 was run?
**A.** The value was no more than 0.

The binders below were run against CaAbp1-D1 in the same assay as above.
How it was run: as §1

**Q.** With B1 as the binder, how does the “SPOT peptide array binding signal intensity” value read?
**A.** Its value is 8.

Each binder was assayed against CaAbp1-D2 in the same assay as above.
How it was run: as §1

**Q.** How did the “SPOT peptide array binding signal intensity” value turn out when B1 was run?
**A.** The value was 1.5.

These binders were tested against CaBbc1 in the same assay as above.
How it was run: as §1

**Q.** For B1, which “SPOT peptide array binding signal intensity” value is on record?
**A.** Its value is 16.5.

The binders below were run against CaBem1-D1 in the same assay as above.
How it was run: as §1

**Q.** Which “SPOT peptide array binding signal intensity” value does the source give for B1 here?
**A.** Its value is 16.

The binders below were run against CaBzz1-D1 in the same assay as above.
How it was run: as §1

**Q.** How did the “SPOT peptide array binding signal intensity” value turn out when B1 was run?
**A.** The value was 50.5.

Each binder was assayed against CaBzz1-D2 in the same assay as above.
How it was run: as §1

**Q.** Which “SPOT peptide array binding signal intensity” value does the source give for B1 here?
**A.** Its value is 27.2.

The binders below were run against CaCyk3 in the same assay as above.
How it was run: as §1

**Q.** Which “SPOT peptide array binding signal intensity” value does the source give for B1 here?
**A.** Its value is no more than 0.

Each binder was assayed against CaFus1 in the same assay as above.
How it was run: as §1

**Q.** With B1 as the binder, how does the “SPOT peptide array binding signal intensity” value read?
**A.** Its value is 327.

What follows are binders tested against CaHof1 in the same assay as above.
How it was run: as §1

**Q.** How did the “SPOT peptide array binding signal intensity” value turn out when B1 was run?
**A.** The value was 0.5.

Each binder was assayed against CaHse1 in the same assay as above.
How it was run: as §1

**Q.** How did the “SPOT peptide array binding signal intensity” value turn out when B1 was run?
**A.** Its value is 150.

Each binder was assayed against CaLsb1 in the same assay as above.
How it was run: as §1

**Q.** Which “SPOT peptide array binding signal intensity” value does the source give for B1 here?
**A.** The value was 0.5.

These binders were tested against CaLsb4 in the same assay as above.
How it was run: as §1

**Q.** Which “SPOT peptide array binding signal intensity” value does the source give for B1 here?
**A.** Its value is 806.

What follows are binders tested against CaMyo5 in the same assay as above.
How it was run: as §1

**Q.** Which “SPOT peptide array binding signal intensity” value does the source give for B1 here?
**A.** Its value is 12.

What follows are binders tested against CaNbp2 in the same assay as above.
How it was run: as §1

**Q.** B1 was tested. Which “SPOT peptide array binding signal intensity” value did it give?
**A.** Its value is 141.

The binders below were run against CaRvs167 in the same assay as above.
How it was run: as §1

**Q.** With B1 as the binder, how does the “SPOT peptide array binding signal intensity” value read?
**A.** The value was 195.

The binders below were run against CaRvs167-3 in the same assay as above.
How it was run: as §1

**Q.** For B1, which “SPOT peptide array binding signal intensity” value is on record?
**A.** Its value is 6.

The binders below were run against CaSho1 in the same assay as above.
How it was run: as §1

**Q.** Which “SPOT peptide array binding signal intensity” value does the source give for B1 here?
**A.** Its value is 130.

What follows are binders tested against CaSla1-D1-D2 in the same assay as above.
How it was run: as §1

**Q.** How did the “SPOT peptide array binding signal intensity” value turn out when B1 was run?
**A.** The value was 25.5.

These binders were tested against CaSla1-D3 in the same assay as above.
How it was run: as §1

**Q.** B1 was tested. Which “SPOT peptide array binding signal intensity” value did it give?
**A.** The value was 60.5.

Each binder was assayed against ScAbp1 in the same assay as above.
How it was run: as §1

**Q.** How did the “SPOT peptide array binding signal intensity” value turn out when B1 was run?
**A.** Its value is no more than 0.

Each binder was assayed against ScBbc1 in the same assay as above.
How it was run: as §1

**Q.** For B1, which “SPOT peptide array binding signal intensity” value is on record?
**A.** Its value is no more than 0.

What follows are binders tested against ScBem1-D1 in the same assay as above.
How it was run: as §1

**Q.** B1 was tested. Which “SPOT peptide array binding signal intensity” value did it give?
**A.** The value was no more than 0.

Each binder was assayed against ScBzz1-D1 in the same assay as above.
How it was run: as §1

**Q.** With B1 as the binder, how does the “SPOT peptide array binding signal intensity” value read?
**A.** The value was no more than 0.

The binders below were run against ScBzz1-D2 in the same assay as above.
How it was run: as §1

**Q.** B1 was tested. Which “SPOT peptide array binding signal intensity” value did it give?
**A.** Its value is 21.

Each binder was assayed against ScCyk3 in the same assay as above.
How it was run: as §1

**Q.** How did the “SPOT peptide array binding signal intensity” value turn out when B1 was run?
**A.** Its value is 3.

Each binder was assayed against ScFus1 in the same assay as above.
How it was run: as §1

**Q.** How did the “SPOT peptide array binding signal intensity” value turn out when B1 was run?
**A.** Its value is 95.5.

Each binder was assayed against ScHof1 in the same assay as above.
How it was run: as §1

**Q.** With B1 as the binder, how does the “SPOT peptide array binding signal intensity” value read?
**A.** Its value is 4.5.

These binders were tested against ScHse1 in the same assay as above.
How it was run: as §1

**Q.** With B1 as the binder, how does the “SPOT peptide array binding signal intensity” value read?
**A.** Its value is 15.

What follows are binders tested against ScLsb1 in the same assay as above.
How it was run: as §1

**Q.** For B1, which “SPOT peptide array binding signal intensity” value is on record?
**A.** Its value is 13.

These binders were tested against ScLsb2 in the same assay as above.
How it was run: as §1

**Q.** How did the “SPOT peptide array binding signal intensity” value turn out when B1 was run?
**A.** Its value is 2.

What follows are binders tested against ScLsb3 in the same assay as above.
How it was run: as §1

**Q.** For B1, which “SPOT peptide array binding signal intensity” value is on record?
**A.** The value was 736.

Each binder was assayed against ScLsb4 in the same assay as above.
How it was run: as §1

**Q.** With B1 as the binder, how does the “SPOT peptide array binding signal intensity” value read?
**A.** The value was 636.

The binders below were run against ScMyo3 in the same assay as above.
How it was run: as §1

**Q.** Which “SPOT peptide array binding signal intensity” value does the source give for B1 here?
**A.** Its value is 19.5.

Each binder was assayed against ScMyo5 in the same assay as above.
How it was run: as §1

**Q.** For B1, which “SPOT peptide array binding signal intensity” value is on record?
**A.** The value was 0.5.

These binders were tested against ScNbp2 in the same assay as above.
How it was run: as §1

**Q.** For B1, which “SPOT peptide array binding signal intensity” value is on record?
**A.** Its value is 252.

Each binder was assayed against ScPex13 in the same assay as above.
How it was run: as §1

**Q.** For B1, which “SPOT peptide array binding signal intensity” value is on record?
**A.** Its value is 807.

What follows are binders tested against ScRvs167 in the same assay as above.
How it was run: as §1

**Q.** With B1 as the binder, how does the “SPOT peptide array binding signal intensity” value read?
**A.** The value was 374.

Each binder was assayed against ScSho1 in the same assay as above.
How it was run: as §1

**Q.** With B1 as the binder, how does the “SPOT peptide array binding signal intensity” value read?
**A.** The value was 257.

The binders below were run against ScSla1-D1-D2 in the same assay as above.
How it was run: as §1

**Q.** B1 was tested. Which “SPOT peptide array binding signal intensity” value did it give?
**A.** The value was 46.

The binders below were run against ScSla1-D3 in the same assay as above.
How it was run: as §1

**Q.** B1 was tested. Which “SPOT peptide array binding signal intensity” value did it give?
**A.** The value was 85.5.

These binders were tested against SpAbp1-D1 in the same assay as above.
How it was run: as §1

**Q.** For B1, which “SPOT peptide array binding signal intensity” value is on record?
**A.** The value was no more than 0.

What follows are binders tested against SpBbc1 in the same assay as above.
How it was run: as §1

**Q.** With B1 as the binder, how does the “SPOT peptide array binding signal intensity” value read?
**A.** Its value is 2.

The binders below were run against SpBzz1-D1 in the same assay as above.
How it was run: as §1

**Q.** B1 was tested. Which “SPOT peptide array binding signal intensity” value did it give?
**A.** The value was 67.
